The target in assay [1] is Peroxisome proliferator-activated receptor gamma (Homo sapiens) (UniProt P37231). Briefly: qHTS assay for small molecule agonists of peroxisome proliferator-activated receptor gamma signaling (AID 588536; active means well fitted curve in the direction sought with a large enough effect in the signal ratio, with a control signal flat, not every such curve was filed as active; the % refers to the signal ratio;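 further: 0% = DMSO basal wells and 100% = rosiglitazone at 2 µM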). The settings on record: HEK293 PPARg-UAS-bla, beta-lactamase ratio, 16 h, percent of rosiglitazone response, DMSO as zero; series mostly up to 76.7 µM. The method, boiled down: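 GeneBLAzer PPAR-gamma-UAS-bla HEK293 cells in 1% charcoal/dextran-treated FBS medium were treated 16 h at 37 C with compounds. Beta-lactamase activity was read by CCF4 ratio (460/530 nm). Response was normalized to 2 uM rosiglitazone (100%) and DMSO, then Hill-fitted for EC50 and efficacy.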
Chain of Peroxisome proliferator-activated receptor gamma (Homo sapiens) (P37231 whole entry, looked up): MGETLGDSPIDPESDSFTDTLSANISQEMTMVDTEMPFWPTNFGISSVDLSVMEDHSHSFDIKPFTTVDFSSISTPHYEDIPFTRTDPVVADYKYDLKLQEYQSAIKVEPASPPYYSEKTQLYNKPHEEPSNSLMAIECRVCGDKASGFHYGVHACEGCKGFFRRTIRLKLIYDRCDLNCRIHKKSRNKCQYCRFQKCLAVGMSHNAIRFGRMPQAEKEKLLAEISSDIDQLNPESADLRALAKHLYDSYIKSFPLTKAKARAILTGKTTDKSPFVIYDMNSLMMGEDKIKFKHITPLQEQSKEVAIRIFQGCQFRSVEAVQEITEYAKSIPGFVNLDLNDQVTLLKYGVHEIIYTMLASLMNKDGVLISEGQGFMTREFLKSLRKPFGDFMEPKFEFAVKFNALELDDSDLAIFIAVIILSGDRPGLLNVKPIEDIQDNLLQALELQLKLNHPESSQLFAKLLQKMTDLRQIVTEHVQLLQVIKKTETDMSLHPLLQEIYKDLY
(In general: Quantitative high-throughput screening tests each substance at several concentrations.)

The target is the same in assay [2]. Briefly: qHTS assay for small molecule antagonists of peroxisome proliferator-activated receptor gamma signaling (AID 588537; active means well fitted inhibition curve with a large enough effect in the signal ratio, with a control signal flat, not every such curve was filed as active; the % refers to the signal ratio;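 further: reporter cells co-stimulated with 50 nM rosiglitazone agonist during compound treatment; % of control where 0% means no effect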). The settings on record: HEK293 PPARg-UAS-bla, beta-lactamase ratio, antagonist mode; series mostly up to 76.8 µM. The method, boiled down:
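Inhibitors of agonist-stimulated UAS-bla reporter activity were sought in HEK293 cells; rosiglitazone (50 nM) defined full signal and DMSO baseline. Curves fitted to Hill model gave IC50 and efficacy.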

Assay [3] deals with Vitamin D3 receptor (Homo sapiens) (UniProt P11473). Briefly: qHTS assay for small molecule antagonists of vitamin D receptor signaling (AID 588541).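 Further: receptor activated by calcitriol during compound treatment; on the % scale 0 is the no-effect control and ±100 the full control effect.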 To be noted: HEK293T VDR-UAS-bla, beta-lactamase ratio, antagonist mode; series mostly up to 76.7 µM. The method, boiled down: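 Antagonist-mode beta-lactamase reporter assay: HEK293T VDR-UAS-bla cells were exposed to titrated compound alongside 1-alpha,25-dihydroxyvitamin D3 at 3 nM final for 16 h. Values were normalized to the 50 nM agonist control and DMSO basal, with IC50 and efficacy from Hill equation fits.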
Chain of Vitamin D3 receptor (Homo sapiens) (P11473 whole entry, looked up): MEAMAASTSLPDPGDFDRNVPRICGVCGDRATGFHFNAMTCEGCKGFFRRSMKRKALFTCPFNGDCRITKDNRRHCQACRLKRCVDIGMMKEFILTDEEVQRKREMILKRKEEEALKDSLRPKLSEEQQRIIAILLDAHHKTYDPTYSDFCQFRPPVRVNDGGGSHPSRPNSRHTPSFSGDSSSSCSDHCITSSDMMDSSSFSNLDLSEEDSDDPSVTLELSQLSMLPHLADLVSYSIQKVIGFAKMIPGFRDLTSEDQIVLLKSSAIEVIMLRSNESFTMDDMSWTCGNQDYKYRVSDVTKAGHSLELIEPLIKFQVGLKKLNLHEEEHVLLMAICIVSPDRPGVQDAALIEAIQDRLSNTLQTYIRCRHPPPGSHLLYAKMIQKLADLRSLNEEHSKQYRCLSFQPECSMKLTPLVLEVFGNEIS

The target is the same in assay [4]. Briefly: qHTS assay for small molecule agonists of vitamin D receptor signaling (AID 588543).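 Further: 0% = DMSO basal and 100% = reference agonist control.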 To be noted: HEK293T VDR-UAS-bla, beta-lactamase ratio, 16 h; series mostly up to 76.8 µM. A digest of the protocol: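 β-lactamase reporter, VDR-UAS-bla HEK293T, agonist mode. Cells plated 5 h at 37 °C, compound titration 16 h at 37 °C, CCF4 dye 2 h RT, ratio 460/530 nm. Hill fit → EC50, efficacy vs 50 nM 1α,25-(OH)2D3.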

Assay [5] can be described thus: qHTS assay for small molecule agonists of retinoid X receptor alpha signaling (AID 588544).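 On activation: 0% = DMSO basal wells and 100% = reference agonist.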 The settings on record: HEK293T RXRa-UAS-bla, beta-lactamase reporter, 18 h; 530 nm emission.
For assay [6], the target named is Thyroid hormone receptor beta (Homo sapiens) (UniProt P10828). Briefly: qHTS assay for small molecule agonists of thyroid hormone receptor beta signaling (AID 588545).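 Further: 0% = DMSO only and 100% = 10 nM T3.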 The settings on record: TR-UAS-bla GripTite HEK 293, beta-lactamase ratio, agonist mode, 18 h, percent of T3 response, DMSO as zero; series mostly up to 76.7 µM. A digest of the protocol: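 TR-UAS-bla GripTite HEK 293 cells (2500/well, medium with 2% charcoal/dextran FBS) were treated in agonist mode for 18 h at 37 C, titrated. Beta-lactamase was read by CCF4 ratio after 2 h; normalized to 10 nM T3 (100%) and DMSO, Hill-fitted for EC50 and efficacy.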
Chain of Thyroid hormone receptor beta (Homo sapiens) (P10828 whole entry, looked up): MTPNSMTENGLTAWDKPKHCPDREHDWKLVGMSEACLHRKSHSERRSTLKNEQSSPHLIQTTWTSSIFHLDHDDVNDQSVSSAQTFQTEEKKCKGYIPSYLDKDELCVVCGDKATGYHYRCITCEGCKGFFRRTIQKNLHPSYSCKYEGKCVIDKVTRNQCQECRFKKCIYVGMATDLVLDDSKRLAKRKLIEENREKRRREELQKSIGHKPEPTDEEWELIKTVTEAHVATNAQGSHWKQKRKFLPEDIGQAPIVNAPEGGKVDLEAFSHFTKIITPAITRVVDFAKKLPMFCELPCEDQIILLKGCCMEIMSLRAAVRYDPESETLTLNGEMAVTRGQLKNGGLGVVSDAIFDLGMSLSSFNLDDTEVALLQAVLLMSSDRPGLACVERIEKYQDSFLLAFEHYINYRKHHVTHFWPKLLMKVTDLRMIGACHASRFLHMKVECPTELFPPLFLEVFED

For assay [7] the target is unchanged. Briefly: qHTS assay for small molecule antagonists of thyroid hormone receptor beta signaling (AID 588547; active means well fitted inhibition curve with a large enough effect in the signal ratio, with a control signal flat, not every such curve was filed as active; the % refers to the signal ratio;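 further: cells stimulated with 0.4 nM T3 agonist during compound exposure; on the % scale 0 is the no-effect control and ±100 the full control effect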). The settings on record: TR-UAS-bla HEK293, beta-lactamase ratio, antagonist mode, 18 h. A digest of the protocol: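 Inhibition of T3-driven (0.4nM final) beta-lactamase reporter activity was measured over 0.59 nM to 92 uM compound after 18 h at 37 C. The cells were GripTite HEK293 TR-UAS-bla in charcoal/dextran-stripped serum, with CCF4 ratio read-out and IC50 from Hill fits.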

For assay [8], the target named is Voltage-gated inwardly rectifying potassium channel KCNH2 (Homo sapiens) (UniProt Q12809). Briefly: qHTS Assay for Small Molecule Inhibitors of the Human hERG Channel Activity (AID 588834; active means well fitted inhibition curve with a large enough effect;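 further: top concentration of the series differs between compounds; on the % scale 0 is the no-effect control and ±100 the full control effect; lower thallium flux fluorescence means stronger hERG block; nearly all actives have a fitted effect of over 50% in size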). The settings on record: U2OS BacMam hERG, FluxOR thallium flux fluorescence; series mostly up to 92.2 µM. The method, boiled down: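 Concentration-response qHTS measuring drop in thallium-sensitive dye signal. U2OS cells carrying BacMam hERG; compound exposure ~10 min, then stimulation buffer and 2 min read at 1 sec intervals.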
Chain of Voltage-gated inwardly rectifying potassium channel KCNH2 (Homo sapiens) (Q12809 whole entry, looked up): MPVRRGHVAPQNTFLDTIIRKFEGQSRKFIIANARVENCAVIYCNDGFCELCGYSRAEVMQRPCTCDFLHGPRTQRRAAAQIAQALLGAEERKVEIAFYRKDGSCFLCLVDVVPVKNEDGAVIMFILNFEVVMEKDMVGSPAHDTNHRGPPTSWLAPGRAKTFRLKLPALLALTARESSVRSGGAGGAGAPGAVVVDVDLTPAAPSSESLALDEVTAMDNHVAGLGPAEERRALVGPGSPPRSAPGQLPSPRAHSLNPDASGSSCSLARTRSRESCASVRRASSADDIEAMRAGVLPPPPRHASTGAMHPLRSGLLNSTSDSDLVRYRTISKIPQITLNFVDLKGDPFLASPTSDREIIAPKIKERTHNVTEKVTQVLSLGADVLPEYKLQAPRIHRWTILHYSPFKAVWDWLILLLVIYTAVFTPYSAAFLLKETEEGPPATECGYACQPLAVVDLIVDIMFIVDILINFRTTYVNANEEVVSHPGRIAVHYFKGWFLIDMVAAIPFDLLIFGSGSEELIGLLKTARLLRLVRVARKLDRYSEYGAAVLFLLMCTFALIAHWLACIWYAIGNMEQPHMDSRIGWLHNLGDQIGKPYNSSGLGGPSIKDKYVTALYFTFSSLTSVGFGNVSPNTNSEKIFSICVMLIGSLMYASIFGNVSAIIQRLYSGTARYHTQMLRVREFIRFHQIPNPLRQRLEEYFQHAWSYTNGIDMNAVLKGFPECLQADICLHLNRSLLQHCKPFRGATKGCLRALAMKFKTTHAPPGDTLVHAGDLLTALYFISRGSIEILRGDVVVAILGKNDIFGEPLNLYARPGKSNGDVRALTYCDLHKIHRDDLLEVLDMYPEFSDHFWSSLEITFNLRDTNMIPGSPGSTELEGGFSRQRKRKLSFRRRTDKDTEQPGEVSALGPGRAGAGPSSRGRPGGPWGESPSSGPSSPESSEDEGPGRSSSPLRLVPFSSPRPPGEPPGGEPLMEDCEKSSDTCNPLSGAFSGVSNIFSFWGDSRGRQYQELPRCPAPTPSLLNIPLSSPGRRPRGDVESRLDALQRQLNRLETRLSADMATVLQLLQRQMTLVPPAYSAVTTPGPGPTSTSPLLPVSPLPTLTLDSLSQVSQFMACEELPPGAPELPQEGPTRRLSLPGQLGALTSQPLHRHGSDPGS

Assay [9] is described as follows: qHTS assay for small molecule activators of the p53 signaling pathway (AID 651743; active means well fitted activation curve with a large enough effect in the signal ratio, not every such curve was filed as active; the % refers to the signal ratio; further: % of control where 0% means no effect). The settings on record: HCT-116 p53RE-bla, beta-lactamase FRET ratio, 16 h; stronger effect = higher value. The method, boiled down: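 Screen for p53 pathway agonists uses stably transfected p53RE-bla HCT-116 cells, 4,000 per well, treated 16 h at 37 C with compounds in DMSO.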
The nature of assay [10]: qHTS assay for small molecule activators of the nuclear factor-kappa B (NF-kB) signaling pathway (AID 651749; active means well fitted activation curve with a large enough effect in the signal ratio; the % refers to the signal ratio; further: % of control where 0% means no effect). To be noted: NF-kB-bla ME-180 cells, beta-lactamase FRET ratio, 16 h; stronger effect = higher value. The method, boiled down: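 Stably transfected ME-180 line; NF-kB response element upstream of beta-lactamase. Treatment: compound or DMSO, 16 hr. Detection: fluorescent FRET substrate.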

In assay [11] the target is Retinoic acid receptor RXR-alpha (Homo sapiens) (UniProt P19793). The assay is described as follows: qHTS assay for small molecule agonists of retinoid X receptor alpha signaling (AID 588544).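 On activation: 0% = DMSO basal wells and 100% = reference agonist.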 To be noted: HEK293T RXRa-UAS-bla, beta-lactamase reporter, 18 h; series mostly up to 76.7 µM.
Chain of Retinoic acid receptor RXR-alpha (Homo sapiens) (P19793 whole entry, looked up): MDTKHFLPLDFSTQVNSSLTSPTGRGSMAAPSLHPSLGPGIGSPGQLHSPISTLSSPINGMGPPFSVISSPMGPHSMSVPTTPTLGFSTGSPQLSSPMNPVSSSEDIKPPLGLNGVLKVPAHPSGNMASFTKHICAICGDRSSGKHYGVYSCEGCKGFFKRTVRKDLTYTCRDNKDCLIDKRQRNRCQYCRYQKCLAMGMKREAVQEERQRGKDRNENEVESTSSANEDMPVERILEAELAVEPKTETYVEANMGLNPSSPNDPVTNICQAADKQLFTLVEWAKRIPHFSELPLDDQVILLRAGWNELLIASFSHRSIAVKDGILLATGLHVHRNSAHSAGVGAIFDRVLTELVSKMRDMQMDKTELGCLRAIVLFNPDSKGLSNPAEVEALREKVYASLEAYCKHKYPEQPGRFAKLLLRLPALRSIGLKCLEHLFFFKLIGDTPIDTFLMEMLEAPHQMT
The nature of assay [12]: qHTS assay for small molecule antagonists of retinoid X receptor alpha signaling (AID 588546; active means well fitted inhibition curve with a large enough effect in the signal ratio, with a control signal flat, not every such curve was filed as active; the % refers to the signal ratio;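 further: cells stimulated with 9-cis-retinoic acid as agonist; on the % scale 0 is the no-effect control and ±100 the full control effect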). To be noted: HEK293T RXRa-UAS-bla, beta-lactamase ratio, antagonist mode; measured here: W530 green channel, cytotoxicity proxy. The method, boiled down: (§1)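 Beta-lactamase reporter inhibition, read as CCF4 fluorescence ratio (ex 405, em 460/530 nm) after 2 h at RT. HEK293T UAS-bla cells, 2500/well, were stimulated with 9-cis-RA at 500 or 100 nM final alongside test compound for 18 h at 37 C.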

In assay [13] the target is Retinoic acid receptor RXR-alpha (Homo sapiens) (UniProt P19793). Described as above. The settings on record: HEK293T RXRa-UAS-bla, beta-lactamase ratio, antagonist mode. A digest of the protocol:
as §1

Assay [14] is described as follows: qHTS assay for small molecule antagonists of peroxisome proliferator-activated receptor delta signaling (AID 588535; active means well fitted inhibition curve with a large enough effect in the signal ratio, with a control signal flat, not every such curve was filed as active; the % refers to the signal ratio;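 on max response: cells co-treated with a PPAR-delta agonist as stimulator during compound exposure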). To be noted: HEK293T PPARd-UAS-bla, beta-lactamase FRET ratio, 18 h; 460 nm channel. The method, boiled down: (§2)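 Cell-based beta-lactamase assay in antagonist mode: 4000 HEK293T PPAR-delta-UAS-bla cells per well, 5 hr preincubation then 18 hr compound incubation at 37 C. IC50 obtained by Hill equation fitting.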

Assay [15] can be described thus: qHTS assay for small molecule agonists of the antioxidant response element (ARE) signaling pathway (AID 651741; active means well fitted activation curve with a large enough effect in the signal ratio; the % refers to the signal ratio; further: % of control where 0% means no effect). To be noted: HepG2 ARE-bla reporter, beta-lactamase FRET ratio, 16 h; series mostly up to 96 µM. A digest of the protocol: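 Seeding 2,000 ARE-bla HepG2 cells per well preceded a 5 h incubation at 37 C/5% CO2 and a 16 h compound exposure at 37 C. Beta-lactamase reporter activity was then quantified by fluorescence after 2 h with LiveBLAzer B/G FRET substrate.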

Assay [16] concerns the target Peroxisome proliferator-activated receptor delta (Homo sapiens) (UniProt Q03181). The assay is described as follows: qHTS assay for small molecule antagonists of peroxisome proliferator-activated receptor delta signaling (AID 588535).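 On max response: cells co-treated with a PPAR-delta agonist as stimulator during compound exposure.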 The settings on record: HEK293T PPARd-UAS-bla, beta-lactamase FRET ratio, 18 h; series mostly up to 76.7 µM. A digest of the protocol: as §2

Results on 10 molecules are retold here after PubChem BioAssay (NCATS).

Inconclusive results are not listed. The source made the active and inactive calls. Unless noted, the call rests on the fitted dose curve.

Chain of Peroxisome proliferator-activated receptor delta (Homo sapiens) (Q03181 whole entry, looked up): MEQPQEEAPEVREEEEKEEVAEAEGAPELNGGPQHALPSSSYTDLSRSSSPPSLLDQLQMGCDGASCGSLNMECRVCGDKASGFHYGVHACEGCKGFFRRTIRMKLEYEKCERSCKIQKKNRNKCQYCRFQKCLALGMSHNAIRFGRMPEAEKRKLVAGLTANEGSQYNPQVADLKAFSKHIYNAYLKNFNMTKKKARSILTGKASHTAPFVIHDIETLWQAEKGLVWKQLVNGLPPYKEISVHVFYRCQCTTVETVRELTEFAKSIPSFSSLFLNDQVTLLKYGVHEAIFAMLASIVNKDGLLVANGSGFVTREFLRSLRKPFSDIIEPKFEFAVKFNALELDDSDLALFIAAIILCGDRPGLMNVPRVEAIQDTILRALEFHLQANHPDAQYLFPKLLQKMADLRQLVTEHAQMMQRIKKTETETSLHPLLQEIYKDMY

As to `Cc1cccc(C(=O)O)c1[N+](=O)[O-]`, the outcome in assay [1], in assay [2], in assay [3], in [4] and in [6] was inactive. For the same molecule, the max response in assay [5] is -4.96%. For the same molecule, the activity change % (negative = inhibition) in [7] was -11.8% (inactive). The Potency result in [8] was “inactive”. Also, the results for the activation in [9] and in [10] were 1.31% (inactive) and -0.935% (inactive), respectively.

Turning to `CC(C)(C)OCC1CO1` (centres undefined), the result in assay [1], in assay [3], in assay [4], in [11] and in assay [6] was inactive. Also, the max response in assay [5] is -14.1%; in assay [12], -6.46%; in [13], -4.17% (inactive). Besides, the activity change % (negative = inhibition) in [7] was 13.4% (inactive). Further, the Potency entry in assay [8] was “inactive”. The results for the activation in assay [9] and in [10] were 0.176% (inactive) and 0.44% (inactive), respectively.

Take `O=[N+]([O-])c1ccc(Cl)cc1Cl`: the max response in assay [14] was 2.66%; in assay [5], -6.43%; in assay [12], -4.28%; in assay [13] it was 10.3% (inactive). Further, the outcome in assay [1], in assay [2], in assay [11] and in assay [6] was inactive. In addition, the activity change % (negative = inhibition) in assay [7] was 17.6% (inactive). The Potency entry in assay [8] was “inactive”. The activation in assay [10] was 0.0961% (inactive).

Consider `Nc1ccccc1S(=O)(=O)O`, for which the max response in assay [14] was -23.8%; in assay [5] it was 0.0246%; in [12], -2.85%; in assay [13] it was 1.63% (inactive). The outcome in assay [1], in assay [2], in assay [3], in assay [4] and in assay [6] was inactive. In addition, the activity change % (negative = inhibition) in assay [7] is 5.88% (inactive). Also, the activation in assay [9] is -0.779% (inactive); in assay [10] it was -0.0968% (inactive).

For `Cc1cccc2ccccc12`, the outcome in assay [1], in assay [3], in assay [4], in assay [11] and in [6] was inactive. Further, the max response is -13.1% in [5], -10.1% in [12] and 0.915% (inactive) in assay [13]. Further, the activity change % (negative = inhibition) in assay [7] was 12.2% (inactive). Moreover, in assay [15], the Potency entry was “inactive”. For the same molecule, the activation in [9] was -1.93% (inactive); in assay [10] it was -1.12% (inactive).

On to `NC(=O)NC(N)=O`, for which the max response in assay [14] is 34.3%; in [5], 6.09%; in assay [12], -1.82%; in assay [13], 66.5% (inactive). For the same molecule, the outcome in [1], in assay [11] and in [6] was inactive. Moreover, in assay [7], the activity change % (negative = inhibition) was 9.23% (inactive). For the same molecule, the Potency entry in assay [8] and in assay [15] was “inactive” in each case. The activation in assay [9] is -4.91% (inactive).

For the molecule `ClC/C=C/CCl`, the outcome in assay [1], in [2], in assay [3], in [4], in [11] and in assay [6] was inactive. For the same molecule, the figures for the max response in assay [5], in assay [12] and in [13] were -8.83%, -5.15% and 0.33% (inactive), respectively. Besides, the activity change % (negative = inhibition) in [7] was 19.3% (inactive). In addition, the Potency result in assay [8] is “inactive”. Also, the activation in [9] was -2.54% (inactive).

On to `CCCOCC(C)O` (centres undefined), for which the max response is -0.284% in assay [14], -2.42% in assay [5] and -6.13% in [12]. Besides, the Potency entry in assay [16] and in assay [8] was “inactive” each time. The result in assay [1] and in assay [3] was inactive. In assay [7], the activity change % (negative = inhibition) is 0.569% (inactive).

In the case of `CCCCOCCOCCSC#N`, the max response in [14] was 34.7%; in assay [5], 3.38%; in assay [12] it was -3.14%; in assay [13], 5.89% (inactive). Besides, the Potency entry in assay [16], in [8] and in assay [15] was “inactive” throughout. Also, the outcome in assay [1], in assay [3], in [4] and in assay [11] was inactive. Besides, the activation in [9] was -1.56% (inactive); in assay [10], 0.862% (inactive).

Take `NC(=O)c1ccccc1[N+](=O)[O-]`: the max response in assay [14] was -1.98%; in assay [5], -9.31%; in assay [12], 3.46%; in [13], 0.827% (inactive). Besides, the Potency entry in [16], in assay [8] and in [15] was “inactive” throughout. The result in assay [1], in assay [11] and in [6] was inactive. Further, in assay [7], the activity change % (negative = inhibition) is 5.01% (inactive). The activation was -0.853% (inactive) in assay [9] and -0.661% (inactive) in [10].
